Out of some 310,000 compounds screened, about 3,300 (1.1%) were called active.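 How the source made its calls: active means B-score under library mean minus 3 SD, initial fluorescence not abnormally high, positive integrated signal ratio; inactive means the rest.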 Shown is part of a subset that was picked to be rich in actives.
biological target: Short transient receptor potential channel 6 (Mus musculus) (UniProt Q61143); assay: mouse TRPC6 channel inhibitors, primary screen, cell-based, HEK293, membrane potential dye (AID 2553); conditions: ACh-evoked depolarization, at 10 µM; stronger effect = lower value;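 on B-score: B-score derived from integrated fluorescence ratio over the kinetic read; more negative B-score means stronger inhibition of depolarization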
Sequence (Q61143 whole entry, looked up): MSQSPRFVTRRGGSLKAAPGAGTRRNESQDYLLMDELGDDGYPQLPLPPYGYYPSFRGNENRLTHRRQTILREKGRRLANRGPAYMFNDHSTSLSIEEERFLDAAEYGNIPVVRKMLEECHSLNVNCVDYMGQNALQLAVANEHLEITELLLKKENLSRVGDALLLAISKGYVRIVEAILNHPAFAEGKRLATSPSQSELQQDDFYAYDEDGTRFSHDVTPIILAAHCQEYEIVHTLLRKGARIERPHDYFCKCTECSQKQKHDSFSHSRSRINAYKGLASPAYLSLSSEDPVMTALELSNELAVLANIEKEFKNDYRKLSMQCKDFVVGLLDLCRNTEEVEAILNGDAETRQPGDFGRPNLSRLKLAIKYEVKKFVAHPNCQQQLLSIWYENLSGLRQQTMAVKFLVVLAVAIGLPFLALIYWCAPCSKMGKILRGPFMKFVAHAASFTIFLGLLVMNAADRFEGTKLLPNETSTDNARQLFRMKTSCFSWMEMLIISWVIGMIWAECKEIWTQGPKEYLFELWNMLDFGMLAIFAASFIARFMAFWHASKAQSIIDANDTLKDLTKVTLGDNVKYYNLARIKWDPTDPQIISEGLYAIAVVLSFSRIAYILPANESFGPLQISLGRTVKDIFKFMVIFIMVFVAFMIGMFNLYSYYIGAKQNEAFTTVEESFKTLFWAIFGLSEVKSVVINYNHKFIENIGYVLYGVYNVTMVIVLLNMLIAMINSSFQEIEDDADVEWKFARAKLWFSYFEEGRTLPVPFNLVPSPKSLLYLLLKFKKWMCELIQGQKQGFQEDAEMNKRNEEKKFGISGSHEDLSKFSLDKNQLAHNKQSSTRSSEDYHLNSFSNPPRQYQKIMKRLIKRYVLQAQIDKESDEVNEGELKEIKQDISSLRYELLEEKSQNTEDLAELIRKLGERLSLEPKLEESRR

B-score, inactive:
CC(=O)N1CCC(N(C(=O)Nc2ccc(Cl)cc2)C(C)C)CC1, CC(=O)Oc1cccc(C(=O)Nc2ccccc2NC(=O)c2cccc(OC(C)=O)c2)c1, CC(C)(C)CN1CCNC(=O)C1CC(=O)NC1Cc2ccccc2C1 (configuration not stated), Clc1ccc(C2=CSC3=Nc4cccc5cccc(c45)N23)cc1, CCCC(=O)Nc1ccc(Cl)c(NC(=O)c2ccc(Br)o2)c1, CC(C)(C)c1cc(CN2CCN(CCC#N)CC2)cc(C(C)(C)C)c1O, C#CC(CCN1CCCCC1)(OC)c1ccccc1 (configuration not stated), COc1ccc(/C=C/C(=O)OCC(=O)NCc2cccs2)cc1OC, CC(=O)OC(C(=O)NC1CCCCC1)c1ccccc1 (configuration not stated), COc1ccc(NC(=O)CN2C(=O)C(c3ccccc3)=NC23CCCCCC3)cc1OC, Cc1cc2c(=O)n(CC(=O)NCC(=O)Nc3ccc(C(C)C)cc3)cnc2s1, COc1ccc(OCc2cc(C(=O)N3CCCC3)no2)c2ccccc12, O=C(Nc1ccc(OCC(=O)N2CCOCC2)cc1)c1cc(F)c(F)cc1Cl, CC12C(=O)N(c3ccccc3)C(=O)C1C(c1ccccc1)N1CCCN12 (configuration not stated), O=S(=O)(NCc1ccc(Cl)cc1Cl)c1cccs1, NC(=O)C1=C[C@H](c2csc3ccccc23)C[C@H](OCc2ccc(CO)cc2)O1, CC(=O)Nc1ccc(NS(=O)(=O)c2cc(C)sc2C)cc1, CCOC(=O)C1=C(CSc2nnnn2C)N(C)C(=O)NC1c1ccccc1 (configuration not stated), O=c1c(-c2ccc(Cl)cc2)[n+]([O-])c2ccccc2n1OCc1nc2ccccc2[nH]1, COc1cc(/C=C/C(=O)N2c3ccccc3Sc3ccc(C(F)(F)F)cc32)cc(OC)c1OC, CC(=O)Nc1ccc(S(=O)(=O)NC2(C(F)(F)F)C(=O)NC(C)=C2C#N)cc1 (configuration not stated), Cc1cc(NC(=O)C(C)SCC(=O)Nc2ccccc2N2CCCCC2)no1 (configuration not stated), COc1cccc2c1OCC(CN1CCN(C3CCCCC3)C(CCO)C1)=C2 (configuration not stated), COCCn1cnc2c1c(=O)n(Cc1ccc(Br)cc1)c(=O)n2Cc1ccccc1, O=S(=O)(c1ccc(Br)c2ccccc12)N1CCOCC1, COCc1ccc(CN2CCC(Oc3ccc(C(=O)NCc4ccccn4)cc3)CC2)o1, CCOc1cc(-c2conc2N)cc(OCC)c1OCC, COc1cccc(-n2c(=S)[nH]c3c(oc4ccccc43)c2=O)c1, CCCCNc1nc2ccccc2nc1NS(=O)(=O)c1cccs1, N=c1c2c3c(sc2ncn1N)CCCCC3, O=C(CN1C(=O)CSC1=O)N1CCCC(Nc2ccc(F)cc2)C1 (configuration not stated), CCc1ccc(NC(=O)Cn2ncn3c(cc4ccccc43)c2=O)cc1, CCc1ccccc1NC(=O)CSc1nnc([C@@H](NC(=O)OC(C)(C)C)C(C)CC)o1 (some centres not stated), CCOc1ccc(C(=O)N(Cc2ccc(N(C)C)cc2)C2CCS(=O)(=O)C2)cc1 (configuration not stated), C=C(C)c1cccc(C(C)(C)NC(=O)N2CCN(c3ncccn3)CC2)c1, O=C(O)c1ccccc1C(=O)Nc1ccccc1[N+](=O)[O-], COc1ccc(CC(=O)Nc2c(C(N)=O)oc3ccccc23)cc1, COc1ccc(OC)c(C(=O)c2ccc(C(=O)N3CCN(Cc4csc(C)n4)CC3)cc2)c1, Cc1ccc(-c2cc(C(=O)NC3CCN(Cc4ccccc4)CC3)c3ccccc3n2)cc1, O=C(Nc1cccc(Cl)c1N1CCOCC1)c1cccnc1, O=C(Nc1ccccc1[N+](=O)[O-])C1C(c2ccccc2)=C1c1ccccc1, CC1(C)Cc2c(sc3nc4n(c(=N)c23)CCCCC4)CO1, N=c1c2c3c(sc2ncn1N)CCCC3, O=C(Cn1cc(-c2nnnn2-c2ccc(Cl)cc2)c(=O)c2ccccc21)c1ccccc1, Cc1cc(OCCCC(=O)NCCN2C(=O)S/C(=C\c3cccnc3)C2=O)ccc1Cl, CCCOc1ccc(Cn2ccnc2)cc1[N+](=O)[O-], Cc1nnc(SCC(=O)NCCOc2ccc(Cl)cc2)n1-c1ccccc1, c1ccc(-n2nnnc2-c2cccnc2)cc1, Cc1ccc(NC(=S)N(CCCN2CCC(C)CC2)Cc2ccco2)cc1, O=C(NCc1ccccc1)C1C(=O)N(Cc2ccccc2)C(=O)C1C1(O)CCCC1 (configuration not stated), CCn1cc(C(=O)OCC(=O)Nc2cccc(C)c2)c(=O)c2ccc(C)nc21, Cc1ccc(C(O)P(=O)(OC(C)C)c2ccc(N(C)C)cc2)cc1 (configuration not stated), COc1ccc(-c2nonc2NC(=O)c2oc3ccc(F)cc3c2C)cc1OC, Cc1ccccc1CSc1nnc(CCCCCNC(=O)OC(C)(C)C)o1, CCC(=O)c1ccc(N2CCN(C(=O)c3cc([N+](=O)[O-])ccc3F)CC2)c(F)c1, CC(C)c1cc(C(=O)N/N=C/c2ccoc2)c(O)c(C(C)C)c1, Cc1cc(Nc2ccc(C(=O)N3CCCCC3)cc2)c2cccc(C)c2n1, COc1ccccc1CCNC(=O)C(=O)NCCC1CCCCN1S(=O)(=O)c1cccs1 (configuration not stated), CCC(C)(C)N=C(NC#N)Nc1cccnc1, CN(C(=O)COc1nnc(-c2cccs2)c(-c2cccs2)n1)c1ccccc1, Cc1cc(S(=O)(=O)NCC(C)C)ccc1OCC(=O)NC1CC1, CCC(c1nnnn1C1CCCC1)N1CCN(C(=O)c2ccco2)CC1 (configuration not stated), COC(=O)C1=C(C)N(C)C(=S)NC1c1cc(OC)ccc1OC (configuration not stated), COC(=O)c1c(-c2cccs2)csc1NC(=O)CSc1ncnc2sc(C)c(C)c12, CC(C)(C)n1nnnc1C(c1ccc(Cl)cc1)N1CCSCC1 (configuration not stated), O=S(=O)(Nc1cccc(Oc2ccc(Cl)cc2)n1)c1ccc(F)cc1, CCOc1ccc2nc(NC(=O)c3cc([N+](=O)[O-])ccc3N3CCOCC3)sc2c1, Cc1ccc(Oc2nc(-c3ccccn3)nc3ccccc23)cc1, O=C(NCc1ccccc1Cl)C(=O)NCC1CCCN1S(=O)(=O)c1cccs1 (configuration not stated), COc1ccccc1C1CCN(c2ccc([N+](=O)[O-])cn2)CC1, Cc1cc(Br)ccc1NC(=O)CN(C)C(=O)CN1C(=O)NC2(CCCC2)C1=O, COc1cccc(NC(=O)C/C(C)=N/NC(=O)C2CCCCC2)c1, COc1ccc(-c2cc(C(=O)Nc3ccccc3O)c3ccccc3n2)cc1, CCOC(=O)c1sc(N(Cc2ccccc2)C(=O)CN2C(=O)CN(C)C2=O)nc1C, COC(=O)c1cccc(N(C(=O)c2ccco2)C(C(=O)NC2CCCC2)c2ccco2)c1 (configuration not stated), COc1ccc(NC(=O)CCS(=O)(=O)c2cc3c(cc2Cl)NC(=O)CO3)cc1OC, C=CC1=C(C(=O)O)N2C(=O)[C@@H](NC(=O)/C(=N/OCC(=O)O)c3csc(N)n3)[C@H]2SC1, Nc1c(N(CCO)C(=O)C2CCCCC2)c(=O)[nH]c(=O)n1Cc1ccccc1, Cc1c(Br)ccc(NC(=O)COc2ccccc2C(N)=O)c1C, COc1ccccc1C(=O)Nc1ccc(Nc2ccccc2)cc1, Cc1cccc(NC(=S)Nc2ccc(Br)cc2)c1, CN1CCN(S(=O)(=O)c2cccc(C(=O)N3CCc4ccccc43)c2)CC1

B-score, active:
Cc1ccc2c(c1)C1CN(C)CCC1N2C(=S)Nc1ccc(Cl)cc1Cl (configuration not stated) -5.46, Cc1cc(Nc2ccc(N3CCOCC3)cc2)c2cccc(C)c2n1 -7.55, CCCc1cc(=O)oc2c(C)c(O)c(CN3CCCCC3)cc12 -5.62, CCCCCCCCn1c2c(c(=N)c3c1CCC3)CCCC2 -6.1, C/C(=N\Nc1nc2ccccc2[nH]1)c1cccs1 -13.6, O=C1CC(c2ccccc2)=NN1c1ccc([N+](=O)[O-])cc1 -8.01, O=C(c1cccc(-n2cccc2)c1)N1CCN(S(=O)(=O)c2ccc(F)cc2)CC1 -5.32, Cn1c(=O)n(C)c2cc(C(=O)Nc3ccc4c(c3)OCO4)ccc21 -7.03, CC(C)CCNc1nc(N2CCCC2)c2c(c1C#N)CCN(C)C2 -6.63, CC(C)C(c1nnnn1CCc1ccccc1)N1CCN(C(=O)c2ccco2)CC1 (configuration not stated) -6.03, CCOC(=O)N1CCN(C(=O)COc2ccc3oc4c(c3c2)CCCC4)CC1 -5.45, CC(C)(C)n1nnnc1C(c1ccc2ncccc2c1)N1CCSCC1 (configuration not stated) -11.5, O=C(CN1CCCCCC1)NCCN1C(=O)S/C(=C\c2ccccc2Cl)C1=O -5, CN(C)CCOC(=O)C(c1ccccc1)C1(O)CCCC1 (configuration not stated) -7.55, Cc1cc2oc3ccc(NCCC4CCCN4C)cc3c(=O)c2cc1C (configuration not stated) -9.21, OCCC1CN(Cc2ccc3nsnc3c2)CCN1C1CCCCC1 (configuration not stated) -5.65, CCC(C)(C)NC(=O)CN(C(=O)CCC(=O)Nc1nccs1)c1ccc2c(c1)OCO2 -5.2, c1ccc(C2c3[nH]c4ccccc4c3CCN2Cc2cccn2-c2cccnc2)nc1 (configuration not stated) -6.75, Cc1nc(N=C(N)N)nc2c(C)cccc12 -7.08, O=C(C[n+]1ccc2c(c1)nnn2-c1ccccc1)c1ccc(Cl)cc1 -5.81
